This passage reports growth results from PubChem BioAssay (NCI).

About 83,000 compounds went through this panel and 20% of them were active in at least one assay; those are over-represented in the sample as a whole.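 Method: cells in 96-well plates; compound added at one concentration; 48 h incubation; percent growth measured; values under 10 scored active.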 Values without a mark were called inactive. The source made the active and inactive calls.

Holding throughout (test): NCI-60 one-dose screen, 48 h (100 = growth as untreated, 0 = no growth, -100 = all killed)
Settings in all cases: 10 µM unless noted

For experiment [1], the system named is DU-145 prostate.
Experiment [2] concerns K-562 leukemia.
Experiment [3] concerns MALME-3M melanoma.
Experiment [4] concerns MDA-MB-231 breast.
Experiment [5] has as its system RXF 393 renal.
Experiment [6] relates to SF-268 CNS.
For experiment [7], the system named is SF-295 CNS.
In experiment [8] the test system is SF-539 CNS.
Experiment [9] concerns UACC-257 melanoma.
For experiment [10], the system named is M14 melanoma.
Experiment [11] has as its system HCT-15 colon.
The subject of experiment [12] is HT29 colon.
The test system of experiment [13] is SNB-75 CNS.
Experiment [14] concerns SNB-19 CNS.
The test system of experiment [15] is U251 CNS.
In experiment [16] the test system is PC-3 prostate.
In experiment [17] the test system is SK-MEL-5 melanoma.
Experiment [18] concerns UACC-62 melanoma.
Experiment [19] has as its system LOX IMVI melanoma.
The test system of experiment [20] is SK-MEL-28 melanoma.

Consider `COc1ccc(C(=NN=C(N)N)c2ccc(OC)cc2)cc1`, for which the growth was 52.8% in experiment [1]; 19.9% in experiment [2]; 69.4% in experiment [3]; 48.4% in experiment [4]; -2.81% (active) in [5]; 47.1% in experiment [6]. The growth was 48.5% in experiment [7]; 57.7% in experiment [8]; 43.6% in experiment [9]; 18.3% in experiment [10]; 69.1% in experiment [11]; 15.4% in [12]. The growth in [13] was -5.63% (active); in experiment [14] it was 43.6%; in [15] it was 39.4%; in [16], 30.6%; in experiment [17] it was 13.9%; in [18], 52.6%. In addition, the growth in experiment [19] is 15.8%; in experiment [20], 59%.
As to `COc1ccc(-c2csc(C3=C(O)CN(CCCN4CCCC4=O)C3=N)n2)cc1OC`, the growth in experiment [1] was 103%; in experiment [2] it was 88.9%; in experiment [3] it was 129%; in experiment [4], 79.6%; in experiment [5], 78.3%; in experiment [6], 121%. Besides, the growth in experiment [7] is 92%; in [8] it was 90.1%; in experiment [9], 97.2%; in experiment [10], 122%; in [11], 94%; in experiment [12] it was 114%. Besides, the growth in experiment [13] was 106%; in [14] it was 93.8%; in experiment [15] it was 99%; in [16], 83.5%; in [17] it was 89.2%; in experiment [18], 103%. Moreover, the results for the growth in [19] and in experiment [20] were 93.5% and 124%, respectively.
Turning to `COc1ccc(-c2cc(-c3ccc(Nc4nc(Nc5ccc(Cl)cc5)nc(Nc5ccc(Cl)cc5)n4)cc3)nc(N)c2C#N)cc1`, the growth was 37.7% in experiment [1]; 30.1% in experiment [2]; -70.3% (active) in experiment [3]; -30.7% (active) in [4]; -32.5% (active) in experiment [5]; 59% in experiment [6]. Moreover, the growth in [7] was 415%; in experiment [8], -48.7% (active); in experiment [9], -13.2% (active); in experiment [10], 24.9%; in experiment [11] it was 10.6%; in [12], 2.33% (active). Moreover, the growth in experiment [13] was -74.1% (active); in experiment [14], 105%; in experiment [15], 10.9%; in experiment [16] it was 4.49% (active); in experiment [17], -67.5% (active); in [18] it was 42.4%. The growth is -75.1% (active) in experiment [19] and -47.5% (active) in experiment [20].
As to `CCc1c2c(nc3ccc(OC(=O)OCc4ccc(B5OC(C)(C)C(C)(C)O5)cc4)cc13)-c1cc3c(c(=O)n1C2)COC(=O)[C@]3(O)CC`, the growth in [1] is 4.84% (active); in experiment [2], 13.1%; in experiment [3], -43.9% (active); in experiment [4], 17.4%; in [5] it was -64.7% (active); in experiment [6] it was -7.41% (active). Also, the growth in experiment [7] is 0.0181% (active); in experiment [8], -62.9% (active); in experiment [9], -60% (active); in experiment [10] it was 4.15% (active); in [11], 9.28% (active); in [12], 24.8%. The growth is -21.5% (active) in [13]; 1.62% (active) in experiment [14]; -57.2% (active) in experiment [15]; 14.9% in experiment [16]; -84.2% (active) in [17]; -80.8% (active) in experiment [18]. In addition, the growth was -67.8% (active) in [19] and -0.304% (active) in [20].
As for `COc1cccc(-c2nc3sccn3c2/C=C/C(=O)c2ccc(C(F)(F)F)cc2)c1`, the growth in experiment [1] is 88.4%; in experiment [2] it was 51.8%; in experiment [3] it was 104%; in experiment [4], 89.6%; in [5] it was 67.7%; in experiment [6], 89.2%. Also, the growth in [7] was 106%; in experiment [8], 96.6%; in [9] it was 73.9%; in experiment [10] it was 85.4%; in experiment [11], 69.1%; in experiment [12] it was 75.3%. Further, the growth in experiment [13] is 81.7%; in experiment [14], 79.7%; in experiment [15] it was 83.2%; in experiment [16] it was 63.2%; in experiment [17], 71.5%; in experiment [18] it was 66.1%. The figures for the growth in experiment [19] and in experiment [20] were 88.3% and 83.6%, respectively.
For `Cc1cc(C)c(-c2c(C)cc(C)cc2CBr)c(CBr)c1`, the growth in experiment [1] is 94.9%; in experiment [2] it was 67.7%; in experiment [3], 73.5%; in experiment [4], 97.9%; in experiment [5], 14.8%; in experiment [6] it was 74.2%. Besides, the growth in experiment [7] is 84.7%; in experiment [8], 96.4%; in experiment [9], 73.9%; in experiment [10] it was 72.5%; in [11], 80.6%; in experiment [12] it was 86.3%. The growth is 92.3% in [13]; 86.2% in experiment [14]; 73% in experiment [15]; 78.4% in experiment [16]; 77.6% in [17]; 70.9% in [18]. In addition, the results for the growth in experiment [19] and in experiment [20] were 53% and 86.9%, respectively.
As for `O=[N+]([O-])c1ccc(C2CC(c3ccccc3)=Nc3ccccc3S2)cc1` (stereo not given), the growth in experiment [1] was 107%; in [2], 32.4%; in [3], 107%; in experiment [4], 101%; in experiment [5], 116%; in experiment [6], 98%. Also, the growth in experiment [7] was 119%; in [8] it was 101%; in [9], 108%; in experiment [10], 104%; in experiment [11], 97.6%; in experiment [12] it was 97.4%. In addition, the growth in [13] is 57.2%; in experiment [14], 85.8%; in experiment [15], 62.5%; in experiment [16], 88.1%; in experiment [17] it was 87.5%; in experiment [18] it was 84.7%. For the same compound, the figures for the growth in experiment [19] and in [20] were 64.3% and 116%, respectively.
Take `CCN(CC)CCn1nc2c3c(cccc3c1=O)-c1ccccc1-2`: the growth in experiment [1] was 20.9%; in experiment [2], 13.8%; in experiment [3], -9.04% (active); in experiment [4], 37.7%; in experiment [5], 24.2%; in experiment [6], 45.9%. The growth was 7.02% (active) in [7]; 30.7% in experiment [8]; 2.85% (active) in experiment [9]; 28.4% in [10]; 17.1% in experiment [11]; 15.6% in experiment [12]. In addition, the growth was 50.9% in [13]; 26% in experiment [14]; 6.95% (active) in experiment [15]; 26.6% in experiment [16]; -20% (active) in [17]; 5.94% (active) in experiment [18]. Also, the results for the growth in [19] and in experiment [20] were -3.44% (active) and 37.1%, respectively.
